Only some compounds are listed: those with a hit (about 2.4% of all), similar ones and a draw of the others.
EP2 mod – EP2 receptor (human) modulation | P43116 | EP2-expressing cells, cAMP HTRF FRET, PGE2 co-stimulation | induction, % at 25 µM | 260,000 compounds, 0.83% hits | AID 940;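 active = compounds whose cAMP rise, as percent of the full-agonist control response, exceeds 60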;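 also: rat C6 glioma line stably carrying human EP2 under a CMV promoter; the protocol text gives 20 µM as final concentration; 100% = response of wells given 1 µM PGE2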
EP2 antag – inhibitors of human EP2 prostaglandin E2 receptor | inhibition, % at 25 µM | P43116 | 260,000 compounds, 0.52% hits | AID 1422 | C6 glioma cells expressing human EP2, cAMP TR-FRET; cells stimulated with saturating PGE2;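 active = percent inhibition above 40 after rounding to a whole number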;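 also: rat C6 glioma host cells with rolipram phosphodiesterase inhibitor present; the protocol text gives 20 µM as final concentration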
S1P3 antagonist – antagonists of human S1P3 receptor; Q99500; CHO S1P3 NFAT-BLA reporter, FRET fluorescence, antagonist mode; inhibition, % at 4.98 µM; 170,000 compounds, 0.27% hits; AID 485;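 active = inhibition above the plate cutoff, the mean inhibition of test wells on that plate plus 3 SD, cut at about 28% in these data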;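 also: cells challenged with S1P at its EC80 of 0.8 µM; blue over green emission ratio from cleaved BLA substrate after 4 h stimulation; 0% = S1P-stimulated wells and 100% = unstimulated DMSO-only wells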
Target sequence (Q99500 whole entry, looked up): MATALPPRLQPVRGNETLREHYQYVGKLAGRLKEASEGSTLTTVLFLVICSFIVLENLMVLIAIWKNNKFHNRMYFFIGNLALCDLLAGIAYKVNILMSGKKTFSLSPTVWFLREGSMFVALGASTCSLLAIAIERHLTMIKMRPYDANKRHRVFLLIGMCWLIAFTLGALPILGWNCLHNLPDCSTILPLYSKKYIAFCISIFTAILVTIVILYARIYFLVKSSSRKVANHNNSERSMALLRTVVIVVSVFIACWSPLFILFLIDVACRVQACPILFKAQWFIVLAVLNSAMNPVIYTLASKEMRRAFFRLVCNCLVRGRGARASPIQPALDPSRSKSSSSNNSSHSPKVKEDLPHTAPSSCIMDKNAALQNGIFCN
INS promoter inh – TRM-6 insulin promoter activity inhibition | 130,000 compounds, 0.9% hits | inhibition, % at 2 µM | TRM-6 cells (human fetal islet line), insulin promoter-eGFP reporter, imaging; reporter expression induced with tamoxifen;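 active = inhibition above the mean plus 3 SD, with well images judged a real hit on visual review, cut at about 60% in these data, passing the limit was not always enough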
S1P4 ag – human S1P4 receptor agonism | O95977 | S1P4-expressing cell line, agonist reporter assay | activation, % at 4.98 µM | 220,000 compounds, 0.35% hits | AID 1509; in the data active = activation above about 11%;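 also: 0% = DMSO vehicle and 100% = reference agonist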
S1P4 antag – antagonists of human S1P4 receptor | 220,000 compounds, 0.26% hits | inhibition, % at 4.98 µM | S1P4-expressing cells, antagonist mode, reporter read-out | O95977 | AID 1510; in the data active = inhibition above about 29%;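 also: 0% = wells stimulated with agonist and 100% = vehicle wells without agonist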
* marks the source's active call; other numbers are inactive results; nt = not tested or not shown; ! = not confirmed by another sample.

SMILES	EP2 mod	EP2 antag	S1P3 antagonist	INS promoter inh	S1P4 ag	S1P4 antag
COc1ccc2cc3c(N)c(C(=O)Nc4ccccc4N4CCOCC4)sc3nc2c1	-24	25	nt	nt	nt	nt
CCOc1cccc(C(=O)Nc2ccc(N3CCN(C(=O)CC)CC3)cc2)c1	9	16	nt	nt	nt	nt
O=C(Cn1cnc2c(oc3ccccc32)c1=O)NCc1ccco1	-2	6	nt	82*	-1	-4
CN(CCO)c1nc(N)c(C#N)c(CC#N)c1C#N	-6	13	1	nt	2	5
Nc1cc(-c2cccs2)nn(CC(=O)N2CCN(c3ccccc3F)CC2)c1=O	5	6	nt	nt	nt	nt
c1ccc(-c2nn3c(C4CCCCC4)nnc3s2)nc1	-14	22	14	56	-1	-13
Cc1nn(-c2ccccc2)c(C)c1C(=O)OCC(=O)N1CC(=O)Nc2ccccc21	-11	7	-28	93*	1	-6
COCCCNC(=O)c1c(NC(=O)c2ccc(Cl)cc2Cl)sc2c1CCCC2	-27	4	nt	nt	nt	nt
CCC(=O)Nc1ccc(C(=O)CSc2nc3ccccc3[nH]2)cc1	-18	11	3	60*	1	-11
CCOc1ccc(/C(O)=C2\C(=O)C(=O)N(c3cc(C)on3)C2c2ccccc2OC)cc1 (stereo unspecified)	32	40*	-6	nt	0	-4
O=c1oc2ccccc2c(O)c1/C=N/c1nc(-c2ccc(O)c(O)c2)cs1	36	41*	nt	nt	nt	nt
COc1ccc(C2=NCC(CSc3nccc(=O)[nH]3)S2)cc1 (stereo unspecified)	13	5	-14	86*	2	-6
Cc1cc(OCc2nc(N)nc(N)c2-c2ccc(Cl)c(Cl)c2)ccc1[N+](=O)[O-]	-35	68*	nt	nt	nt	nt
CCOc1ccccc1Nc1ncnc2c1cnn2-c1ccccc1	nt	3	113*	nt	nt	nt
COc1ccc(OC)c(C2C3=C(CC(C)(C)CC3=O)NC3=C2C(=O)CC(C)(C)C3)c1	-32	11	nt	nt	nt	nt
COc1ccc(C(=O)COC(=O)CCn2nnc3ccccc32)cc1Br	-31	19	nt	nt	nt	nt
CC(C)(CC(=O)O)CC(=O)Nc1ccccc1Oc1ccccc1	21	9	-3	nt	1	2
O=C(Nc1ccc2nn(-c3ccc(F)cc3)nc2c1)c1ccc([N+](=O)[O-])o1	-46	11	nt	nt	nt	nt
CCOC(=O)CSc1nc2ccc(C)cc2cc1CC	62*	12	nt	nt	nt	nt
COc1ccc2[nH]c(=O)c3c(c2c1)OC(C)(C)C=C3	29	10	67*	nt	5	0
CC(C)(CCl)C(=O)Nc1ccc(C(F)(F)F)cc1	-97	12	3	85*	2	-8
Cc1ccc(NC(=O)c2ccc(Cl)c(N3C(=O)C=CC3=O)c2)cc1	-38	125*	nt	0	-2	-3
COC(=O)c1ccc(-c2nc3ccccc3[nH]2)cc1	-15	12	-1	64*	2	-17
CCSc1nc2ccccc2[nH]1	4	10	nt	100*!	-1	14
COc1cccc(/C=N/N2CCN(C)CC2)c1	17	3	2	73*	0	-1
SMILES	EP2 mod	EP2 antag	S1P3 antagonist	INS promoter inh	S1P4 ag	S1P4 antag
O=C(CCCN1C(=O)/C(=C/c2ccccc2)SC1=S)Nc1cccc(O)c1	-80	70*	-18	0	-1	-8
O=C(NCc1ccco1)c1ccc(Cn2c(=O)c3ccccc3n(Cc3ccc(Cl)cc3)c2=O)cc1	21	13	nt	-7	-1	5
Cc1ccc(NC(=O)CSc2nnc(-c3ccco3)n2Cc2ccco2)cc1	17	32	nt	nt	nt	nt
COC(=O)c1sc(NC(=O)COc2ccc(C)cc2)c(C#N)c1C	-73	7	nt	nt	nt	nt
COc1ccc(C(NC(=O)c2cccnc2Cl)c2nccn2C)cc1 (stereo unspecified)	-4	nt	nt	nt	nt	nt
COC(=O)CN1C(=S)N(Cc2ccccc2)C(=O)C1CC(=O)Nc1ccc(OC)cc1 (stereo unspecified)	-8	8	-22	80*	0	-7
CCOC(=O)c1c(NC(=O)CSc2nnc(C)c(=O)[nH]2)sc(C)c1-c1ccc(C)cc1	27	7	-1	nt	3	-1
CCc1ccc(Nc2ncc3c(n2)CC(c2ccc(OC)cc2)CC3=O)cc1 (stereo unspecified)	52	6	nt	28	0	-2
CC(C)NC(=O)C1CC(c2cccc(Br)c2)=NO1 (stereo unspecified)	-3	11	nt	nt	nt	nt
CCCC(c1cc(C(C)(C)C)c(O)cc1C)c1cc(C(C)(C)C)c(O)cc1C	26	64*	nt	nt	nt	nt
O=C(CN1CCC2(CC1)NC(=O)c1ccccc1O2)NC1CCCCC1	-46	4	nt	nt	nt	nt
CCCC(c1nnnn1C1CCCCC1)N(Cc1cc2ccc(OC)cc2[nH]c1=O)C1CCCC1 (stereo unspecified)	24	6	nt	nt	nt	nt
CC(C)(CSc1nncn1N)NS(=O)(=O)c1ccc(Cl)cc1	1	9	8	77*	3	3
Cn1c(=O)[nH]c(=O)c2c1nc(N)n2Cc1cccc2ccccc12	-9	10	nt	nt	nt	nt
COC(=O)c1cc([N+](=O)[O-])c(-n2ccnc2)c([N+](=O)[O-])c1	63*	5	-3	15	-1	-21
Cn1c(=O)n(C)c2cc([N+](=O)[O-])c(N3CCN(C(=O)C(C)(C)C)CC3)cc21	7	8	-12	71*	0	-10
Cc1cccn2c(=O)c3cc(C(=O)NC4CCCCC4)c(=N)n(CCCN4CCOCC4)c3nc12	1	12	nt	nt	nt	nt
CCN(CC(=O)NC1CCS(=O)(=O)C1)c1nc(-c2ccccc2)nc2ccccc12 (stereo unspecified)	12	11	94*	nt	-1	-8
COc1cccc2c1C(=O)c1c(O)c3c(c(O)c1C2=O)C[C@@](O)(C(C)=O)C[C@@H]3O[C@H]1C[C@H](N)[C@H](O)[C@H](C)O1	0	nt	-2	-355	-3	101*
O=C(NCCSc1ccccc1)c1cncc(Br)c1	-15	11	nt	75*	0	-4
COc1ccc(-c2[nH]ncc2C=O)cc1	17	9	-15	60*	1	1
CC(/C=N/N1CCN(c2ccccc2)CC1)=C\c1ccccc1	13	7	nt	nt	1	1
CC(C)C(Sc1nc(-c2ccccc2)cc(-c2ccccc2)c1C#N)C(=O)O (stereo unspecified)	62*	10	-23	nt	1	-21
O=C(CCC(=O)c1cccs1)c1cccs1	-3	8	nt	81*	2	0
CC(C)Sc1nc2c(c(=O)n(C)c(=O)n2C)n1Cc1ccccc1Cl	62*	4	nt	nt	nt	nt
Cc1ccc2[nH]c(=O)c(CN(Cc3ccc4c(c3)OCO4)Cc3nnnn3C3CCCC3)cc2c1	29	nt	2	nt	-1	3
